In the library only some 4.2% were active in any assay of this set; here they are far more common.
hgDAF12 agonist = H. glycines DAF-12 receptor agonists, primary screen, cell-based, luminescence, HEK293, GAL4 fusion, UAS-luciferase; Nuclear hormone receptor DAF-12 (Heterodera glycines), GAL4 fusion; HEK293 GAL4-hgDAF12 UAS-luciferase reporter, agonist luminescence; normalized to butyrate control; activation, % at 6.8 µM; 370,000 tested, 1.8% active;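 active means activation above a cutoff set at the mean of all screened compounds plus 3 SD, cut at about 10% in these data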;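 further: 0% = DMSO wells and 100% = sodium butyrate wells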
esBAF inh = Bmi1 luciferase reporter increase in mESCs, primary screen, esBAF inhibitor project, mouse ES cells, Bmi1 luciferase knock-in, single point; reporter increase, % at 12.5 µM; 350,000 tested, 2% active; 24 h; 100% = twice the neutral-well signal; in the data active means activation above about 40%; inconclusive means no clear call, values can overlap the other calls;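 further: 0% = median of the plate's neutral control wells and 100% = double that signal; a rise in the Bmi1 reporter signal indicates esBAF inhibition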
Wnt bcat act = Wnt/beta-catenin pathway activators, primary screen, cell-based, plate reader, single point | 300,000 tested, 1.2% active | AID 743398, 2014 | activation, % at 9.35 µM | Wnt/beta-catenin reporter cell assay, activator; in the data active means activation above about 30%, passing the limit was not always enough; inconclusive means no clear call, values can overlap the other calls;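 further: 0% = neutral control wells and 100% = positive control wells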
DAX1 inh = DAX1 (NR0B1) inhibitors on StAR promoter, primary screen, cell-based, luminescence, SF-1 (NR5A1), full-length DAX-1; HEK293T StAR-luciferase reporter, SF-1/DAX-1 repression relief; inhibition, % at 6.8 µM; 370,000 tested, 1.1% active;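 active means inhibition above the mean over all tested compounds plus 3 SD, cut at about 3.6% in these data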;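 further: 0% = DAX-1 cells with DMSO and 100% = cells lacking DAX-1 with DMSO; higher inhibition means more luminescence from relief of DAX-1 repression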
hcDAF12 agonist = H. contortus DAF-12 nuclear receptor activators, primary screen, cell-based, luminescence, HEK293, lit1-tk-luc reporter | HEK293 hcDAF-12 lit1-tk-luc reporter; 0% DMSO, 100% Δ7-dafachronic acid | activation, % at 6.8 µM | 370,000 tested, 1.4% active | AID 652067, 2013;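 active means activation above the mean of all tested compounds plus 3 SD, cut at about 5.5% in these data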;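 further: 100% = response to 3 µM Δ7-dafachronic acid high control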
ssDAF12 agonist = S. stercoralis DAF-12 nuclear receptor activators, primary screen, cell-based, luminescence, HEK293, GRIP1 co-expression, lit1-tk-luc | 370,000 tested, 1% active | Nuclear hormone receptor DAF-12 (Strongyloides stercoralis) | activation, % at 6.8 µM | HEK293 ssDAF-12/GRIP1 lit1-tk-luc reporter; % of 3 µM dafachronic acid response;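 active means activation above the mean over all tested compounds plus 3 SD, cut at about 0.9% in these data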;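 further: 0% = DMSO-only wells and 100% = 3 µM delta7-dafachronic acid wells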
hgDAF12 ag = H. glycines DAF-12 receptor agonists, confirmation, cell-based, luminescence, HEK293, GAL4-LBD fusion. HEK293 GAL4-hgDAF12 luciferase reporter, agonist mode; percent of butyrate response. activation, % at 6.8 µM. shares compounds with hgDAF12 agonist. 3,300 tested, 80% active;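 active means mean activation over triplicate wells above the hit cutoff derived from the earlier primary screen, cut at about 11% in these data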;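 further: 0% = DMSO low control and 100% = 2 mM sodium butyrate high control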
LXR ag 2 = LXR agonists, Gal4 luciferase reporter, confirmation, counter-screen for hgDAF-12 agonist project, cell-based, luminescence, HEK293, H. glycines campaign; shares compounds with hgDAF12 agonist; 24 h; activation, % at 6.8 µM; 3,300 tested, under 10 active;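 active means mean activation of the triplicate above a set limit carried over from the primary screen, none filed active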
Target sequence (P55055 whole entry, looked up, the tested form may be a part): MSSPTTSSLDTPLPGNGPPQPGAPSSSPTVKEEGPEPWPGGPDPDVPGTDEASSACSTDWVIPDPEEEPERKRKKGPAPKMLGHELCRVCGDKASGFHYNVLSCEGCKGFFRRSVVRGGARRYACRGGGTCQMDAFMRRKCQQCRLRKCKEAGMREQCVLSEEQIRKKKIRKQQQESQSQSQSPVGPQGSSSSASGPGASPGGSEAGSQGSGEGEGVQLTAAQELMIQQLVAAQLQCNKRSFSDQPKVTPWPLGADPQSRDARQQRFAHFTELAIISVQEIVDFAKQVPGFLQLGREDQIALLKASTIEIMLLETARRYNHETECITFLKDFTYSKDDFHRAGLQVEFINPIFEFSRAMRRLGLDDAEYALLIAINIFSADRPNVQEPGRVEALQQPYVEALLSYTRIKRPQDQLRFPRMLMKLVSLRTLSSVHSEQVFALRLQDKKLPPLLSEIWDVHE
Active calls of the source: *; ? = inconclusive; nt = not tested or not shown.

SMILES | hgDAF12 agonist | esBAF inh | Wnt bcat act | DAX1 inh | hcDAF12 agonist | ssDAF12 agonist | hgDAF12 ag | LXR ag 2
CCNC(=O)C[C@@H]1CC[C@H]2[C@@H](COc3ccc(NC(=O)C4CCCCC4)cc3C(=O)N2C)O1 | nt | 2 | nt | nt | nt | nt | nt | nt
CC(C)(C)c1cc(NC(=O)Nc2ccccc2)no1 | 23* | 27 | 41* | 2 | 5 | 0 | 19* | 1
COc1cccc(NC(=O)N[C@@H]2C=C[C@H](CC(=O)N3CCCCC3)O[C@H]2CO)c1 | nt | 1 | nt | nt | nt | nt | nt | nt
O=C1c2ccccc2NC(c2ccccc2)N1/N=C/c1ccccc1 (stereo unspecified) | 15* | -33 | nt | 3 | 5 | 1 | 15* | 1
CO[C@@H]1CN(C)C(=O)c2cc(NS(=O)(=O)CC(F)(F)F)ccc2OC[C@H](C)N(Cc2nccs2)C[C@H]1C | nt | 2 | nt | nt | nt | nt | nt | nt
CC(=O)c1ccc(N/C=C\C(=O)c2ccc(C)cc2)cc1 | 18* | nt | 66* | 2 | 3 | 2.0* | 20* | 1
Cn1cnnc1SCC(=O)NC(=O)NCc1ccccc1 | 1 | -6 | 1 | 0 | 0 | -1 | nt | nt
Cc1noc(C)c1S(=O)(=O)Nc1ccc2c(c1)C(=O)N([C@@H](C)CO)C[C@@H](C)[C@H](CN(C)C(=O)Nc1ccccc1)OCCCC[C@@H](C)O2 | nt | 7 | nt | nt | nt | nt | nt | nt
COc1ccc(Nc2ncnc3c2c(C)c(C)n3CCO)cc1 | 16* | -10 | 41* | 4 | 3 | 1 | 17* | 1
Cc1ccc(SCn2nnc3ccccc3c2=O)c(C)c1 | 14* | nt | 27 | 1 | 0 | -1 | 12* | 0
Cn1c(NCc2cccnc2)nc2cc(-c3cccc(C(F)(F)F)c3)sc2c1=O | -3 | 5 | -2 | 0 | -1 | -1 | nt | nt
C/C(=N\NC(=O)c1c[nH]c2ccccc12)c1ccccn1 | 7 | nt | 24 | 1 | 4 | 0 | nt | nt
O=C1c2ccccc2NC(c2ccc(-c3ccc(C(F)(F)F)cc3)o2)N1O (stereo unspecified) | 1 | -1 | 5 | -1 | -2 | -1 | nt | nt
COCCC1CCCCN1C(=O)c1ccc2nc(Cc3ccccc3F)oc2c1 (stereo unspecified) | 14* | nt | 13 | 3.9* | 5.6* | 0 | 12* | 1
COc1cc(/C=C/c2nc3ccccc3c(=O)[nH]2)ccc1O | 17* | 11 | 3 | 3.7* | 3 | 0 | 11* | 1
O=C(NC(=S)Nc1ccc(N2CCOCC2)cc1)c1ccc2c(c1)OCCO2 | -2 | nt | -11 | -1 | -4 | 0 | nt | nt
N#CCCCc1cn(-c2nc3ccccc3s2)nn1 | 14* | nt | 9 | 4.0* | 2 | 1 | 13* | 0
C[C@@H]1CCCCO[C@H](CN(C)Cc2ccncc2)[C@H](C)CN([C@H](C)CO)C(=O)c2cc(NC(=O)c3ccccc3)ccc2O1 | nt | -1 | nt | nt | nt | nt | nt | nt
O=C(NCCc1ccccc1)c1ccc(S(=O)(=O)N2CCCCC2)cc1 | 0 | 29 | -4 | 0 | -2 | -2 | nt | nt
O=C(O)c1ccccc1CSc1nc2ccccc2o1 | 9 | 34 | 5 | 2 | 3 | 0 | nt | nt
COc1cccc2sc(NNC(=O)COc3ccccc3)nc12 | -4 | 0 | -1 | -1 | 1 | -1 | nt | nt
O=c1c2ccccc2nc(-c2ccco2)n1Cc1ccccc1 | 14* | 52* | nt | 1 | 3 | -1 | 12* | 0
Cc1nc2sc(-c3ccccc3)nn2c(=O)c1Br | 16* | -4 | 28 | 3 | 4 | -1 | 17* | 1
Cc1ccc(/C=C/c2nnc(-c3cccs3)o2)cc1 | 15* | -40 | -1 | 4.4* | 3 | 0 | 16* | 1
CCN(CC)CC(O)CNc1ccnc2c(Cl)ccc(Cl)c12 (stereo unspecified) | 13* | 2 | -1 | 1 | 1 | 0 | 3 | 0
SMILES | hgDAF12 agonist | esBAF inh | Wnt bcat act | DAX1 inh | hcDAF12 agonist | ssDAF12 agonist | hgDAF12 ag | LXR ag 2
CC1CCCCN1CCCNC(=O)c1ccc2nc(N3CCCCC3)sc2c1 (stereo unspecified) | 14* | 58* | 12 | 4.0* | 3 | 1.4* | 12* | 0
COc1ccc(NC(=O)c2cc3ccccc3[nH]2)cc1 | 17* | ? | -1 | 2 | 2 | 0 | 13* | 1
CC(C)NC(=O)N(C)C[C@H]1Oc2ccc(NC(=O)C3CCCCC3)cc2CC(=O)N([C@H](C)CO)C[C@H]1C | nt | 1 | nt | nt | nt | nt | nt | nt
Cc1occc1C(=O)N/N=C/c1ccc2c(c1)OCO2 | 16* | -27 | 38* | 4 | 5.7* | 0 | 21* | 1
CC1(C)NC(=O)N(CN2C(=O)NC(C)(C)C2=O)C1=O | 3 | 2 | nt | 0 | 0 | -2 | nt | nt
Nc1ccc(-c2nc3ccccc3s2)cn1 | 14* | 13 | 38* | 2 | 5 | 1 | 20* | 1
N=c1oc2ccccc2cc1C(=O)NC1CCCCCC1 | 14* | 29 | 28 | 2 | 2 | 0 | 14* | 1
O=C(N[C@@H]1CC[C@H](CC(=O)N2CCCCC2)O[C@H]1CO)c1ccc2c(c1)OCO2 | nt | 6 | nt | nt | nt | nt | nt | nt
COc1cc(/C=N/NC(=O)CCC(=O)Nc2ccc(F)cc2)ccc1O | 24* | -4 | 0 | 0 | 0 | -1 | 0 | 0
Cc1cc(/C=N/NC(=O)c2ccoc2C)cc(C)c1O | 18* | 69* | 0 | 4.3* | 3 | 0 | 14* | 0
Cc1ccnc(NC(=O)Nc2ccc(F)cc2)c1 | 14* | nt | nt | 3 | 5 | 1 | 19* | 1
O=C(CCc1ccccc1)Nc1ccc(NC(=O)c2ccco2)cc1 | 4 | 16 | 3 | 1 | 0 | -1 | nt | nt
C[C@H]1CN([C@@H](C)CO)S(=O)(=O)c2ccc(-c3ccc(F)cc3)cc2O[C@@H]1CN(C)C(=O)C1CCCCC1 | nt | -4 | nt | nt | nt | nt | nt | nt
